# Bioassay records from PubChem.
# Only some compounds are listed: those with a hit (about 10% of all), similar ones and a draw of the others.
# JMJD2A Tudor: inhibitors of human JMJD2A Tudor domain. Potency, µM (series often up to 114 µM), actives largely listed as inhibitors. AlphaScreen JMJD2A-Tudor / H3K4me3 peptide binding. O75164. 390,000 tested, 4.4% active; also: nearly all actives have a fitted effect of over 50% in size
# BAZ2B inh: BAZ2B (human) inhibition | AlphaScreen BAZ2B-H3K14Ac peptide displacement | Potency, µM (doses to about 114 µM), hits mostly inhibitors | 360,000 tested, 4.4% active | AID 504333; also: nearly all actives have a fitted effect of over 60% in size
#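 Protein-peptide AlphaScreen: BAZ2B 50 nM, b-H3K14Ac 50 nM, 1x PBS pH 7.4 + 0.01% Tween-20. Preincubation 30 min RT; cpd 30 min RT (top 110 uM); beads 20 min RT, light-protected.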
# GLS inh: inhibitors of human glutaminase (GLS). 410,000 tested, 0.21% active. O94925. Potency, µM (series often up to 45.5 µM), most hits filed as inhibitors. GLS enzymatic activity, qHTS titration
#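 Coupled fluorescence readout: glutamate oxidase/HRP/Amplex Red detect glutamate formed by hKGA from L-glutamine (1 mM solution added). Buffer 45 mM KH2PO4 pH 8.2, 0.02% Tween-20; reads at t0 and 30 min RT.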
# HP1b chromo inh: inhibitors of HP1-beta chromodomain binding to methylated histone tails. AID 540317. Potency, µM (titrated, usually from 114 µM), usual class: inhibitors. AlphaScreen HP1-beta / biotin-H3K9me3 peptide binding. 390,000 tested, 0.56% active. P83916; also: nearly all actives have a fitted effect of over 70% in size
# Target sequence (P83916 whole entry, looked up): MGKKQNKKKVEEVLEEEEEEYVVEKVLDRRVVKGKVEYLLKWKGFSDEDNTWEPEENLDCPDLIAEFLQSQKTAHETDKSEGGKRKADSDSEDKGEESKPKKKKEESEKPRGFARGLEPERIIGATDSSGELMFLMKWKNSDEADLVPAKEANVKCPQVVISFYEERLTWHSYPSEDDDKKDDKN
#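 AlphaScreen: HP1-beta (50 nM) preformed 30 min with biotin-H3(1-18)K9me3 peptide (50 nM) in PBS pH 7.4, 0.01% Tween-20. Compound added for 30 min at RT, then streptavidin donor/nickel chelate acceptor beads (10 ug/mL) for 30 min.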
# G9a inh: inhibitors of human histone lysine methyltransferase G9a. Q96KQ7. G9a H3K9 monomethylation, AlphaScreen, 2 h. Potency, µM (doses to about 102 µM), most hits filed as inhibitors. 350,000 tested, 8.8% active; also: nearly all actives have a fitted effect of over 75% in size
# Target sequence (Q96KQ7 913-1193 limits assumed): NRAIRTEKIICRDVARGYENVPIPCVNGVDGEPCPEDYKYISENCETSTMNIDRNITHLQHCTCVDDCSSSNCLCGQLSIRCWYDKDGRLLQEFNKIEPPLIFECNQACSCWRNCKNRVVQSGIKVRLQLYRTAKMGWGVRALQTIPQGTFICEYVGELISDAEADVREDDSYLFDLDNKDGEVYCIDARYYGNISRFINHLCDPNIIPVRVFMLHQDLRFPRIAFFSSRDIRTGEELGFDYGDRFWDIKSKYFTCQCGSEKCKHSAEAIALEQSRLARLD
#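 AlphaScreen detection with an anti-monomethyl H3K9 antibody quantified product after a 2 h room-temperature reaction containing 500 nM biotinylated H3K9 peptide, 20 µM SAM and 20 nM enzyme, which had been preincubated 15 min with compound.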
# A number is an active result; – = inactive; ? = inconclusive; · = no result given; [ ] = another dose, or the depositor's remark. Calls follow the shape of the dose curve; as a rule, active = well fitted curve in the direction sought with a large enough effect; inconclusive = small, poorly fitted or top-dose-only effect, or another doubt; inactive = no such curve, though single readings can be large; an effect the other way counts as inactive or inconclusive.
SMILES,JMJD2A Tudor,BAZ2B inh,GLS inh,HP1b chromo inh,G9a inh
CCO/C=C1/C(=O)N(c2ccccc2OC)C(=O)c2ccccc21,?,–,–,–,28µM
O=C(CSc1nccc(=O)[nH]1)c1ccco1,–,–,–,–,?
CCOC(=O)C(Cc1ccccc1)C(=O)Nc1ccc(N(CC)CC)cc1 (centres undefined),50µM,?,–,?,3.5µM
Cc1cccc(C)c1-n1cccc1/C=C1/C(=N)N2C(=NC1=O)SN=C2S(C)(=O)=O,–,–,–,–,32µM
Cc1ccc(CN2CCN(/N=C/c3ccc(C(=O)O)cc3)CC2)cc1,–,–,–,–,7.9µM
CC(C)OC(=O)CSc1nc2ccccc2s1,–[11.4 µM],–,–,–,–[12.7 µM]
CC(C)C(C)(C#N)NC(=O)CSc1nnc(-c2ccncc2)n1Cc1ccccc1 (centres undefined),71µM,–,–,?,–
O=C(CN1c2cccc3cccc(c23)S1(=O)=O)Nc1ccccc1,–,·,–,–,–
ClCC1NCC(c2ccccc2Cl)c2c1[nH]c1ccccc21 (centres undefined),?,45µM,–,–,?
COc1ccc(CNC(=O)CNS(=O)(=O)c2cccc(C#N)c2)cc1OC,–,–,–,–,50µM
Cc1ccc(S(=O)(=O)NC(C)(C)CN2CCC(Cc3ccccc3)CC2)cc1,40µM,56µM,–,–,7.9µM
CCSc1nc2c(c(-c3ccc(C)o3)c1C#N)CCCC2,–,–,–,–,?
FC(F)Oc1ccc(NC(=S)NCCc2ccccn2)cc1,–,–,?,–,–
COCCn1nnnc1C(c1ccc(OC)cc1)N1CCN(C(=O)c2ccco2)CC1 (centres undefined),–,–,–,–,?
Cn1c(=O)n(C)c2cc(/C=C3/NC(=O)N(Cc4ccccc4)C3=O)ccc21,–,–,–,–,–
OCCCc1nc2n(n1)C(c1ccccc1)C=C(c1ccccc1)N2 (centres undefined),–,–,–,–,40µM
COc1cc(/C=N/Nc2nc3ccccc3[nH]2)cc(OC)c1O,–,?,–,?,28µM
O=C(NCc1ccco1)c1cc([N+](=O)[O-])ccc1Cl,–,–,?,–,·
CCCOc1ccc(N2C(=O)CC(N(O)c3ccccc3)C2=O)cc1 (centres undefined),–,–,–,–,?
COc1ccc(C(=O)N/N=C/c2cccnc2)cc1,–,–,–,–,–
CCOC(=O)N1CCN(S(=O)(=O)c2ccc(C(=O)N(CCCN(C)C)c3nc4cc(OC)ccc4s3)cc2)CC1,–,–,–,–,56.2µM
Cc1cc(C)n(-c2nc3ccccc3nc2Nc2ccc(N(C)C)cc2)n1,11.2µM,3.16µM,–,8.91µM,1.78µM
Nn1c(SCC(=O)NCCC2=CCCCC2)nnc1-c1cccnc1,–,–,–,–,44.7µM
CCCC(C)C(=O)Nc1cc(S(=O)(=O)N2CCCCC2)ccc1N1CCOCC1 (centres undefined),–,–,–,–,–
CC(=O)c1ccc(S(=O)(=O)N2CCN(C(=O)c3ccc(N)c([N+](=O)[O-])c3)CC2)cc1,–,–,–,–,–[12.7 µM]
SMILES,JMJD2A Tudor,BAZ2B inh,GLS inh,HP1b chromo inh,G9a inh
Cc1ccc(CSCCC(=O)N2CCN(c3cc(C)ccc3C)CC2)cc1,–,–,–,–,–
CCN(CC)S(=O)(=O)c1ccc(N2CCOCC2)c(NC(=O)c2ccco2)c1,–,·,–,–,·
Cc1nnc(N2C(=O)C(O)=C(C(=O)c3ccco3)C2c2ccc(F)cc2)s1 (centres undefined),56µM,–,–,–,?
COc1ccc2c(c1)[nH]c1c(N3CCN(Cc4ccc5c(c4)OCO5)CC3)ncnc12,?,44.7µM,–,–,·
O=C(Nc1ccccc1Cl)c1ccccc1,–,·,–,–,–
CC1(C(=O)Nc2cnc3ccccc3c2)CCN1Cc1ccc2ccccc2c1 (centres undefined),·,·,–,·,·
COc1ccc(/C=C(\CC(=O)O)c2nc3ccccc3s2)cc1O,–,–,?,–,–
COc1ccc(-c2cc(C(=O)OCc3ccccn3)c3ccccc3n2)cc1,20µM,?,–,–,?
CCOC(=O)c1ccc(NC(=O)CCc2c(C)nc3nc[nH]n3c2=O)cc1,–,56µM,–,–,–
CC(C)(C)NC(=O)c1oc2ccccc2c1NC(=O)c1ccc(F)cc1,–,–,–,–,–
CCOc1ccc(-c2nnc(SCC(=O)Nc3ccc4c(c3)c3ccccc3n4CC)n2N)cc1,?,70.8µM,–,–,?
CN(C)S(=O)(=O)c1ccc(C(=O)NCC(=O)N/N=C/c2ccco2)cc1,–,–,–,–,–
O=C(NCc1cccnc1)C1CCCN(S(=O)(=O)c2ccc(Br)cc2)C1 (centres undefined),–,–,–,–,–
CC(C)c1nc(Nc2nc3ccccc3o2)nc2c1CCCC2,–,·,·,·,·
CC1CCN(S(=O)(=O)c2ccc(NC(=O)CN3CCN(C)CC3)cc2)CC1,3.2µM,?,–,?,11µM
CN1CCC(N(C)C(=O)COc2ccccc2-c2ccccc2)CC1,–,–,–,–,–
COc1ccccc1NC(=O)c1sc2nc(-c3ccco3)ccc2c1N,–,–,–,–,2.5µM
CCN(CC)CCn1c2c(c(SCC(=O)Nc3ccc4c(c3)OCO4)nc1=O)CCC2,–,–,–,–,35.5µM
COc1ccc(NC(=O)NC2COc3ccccc3C2)c(OC)c1 (centres undefined),–,–,–,–,–
O=c1c(-c2ccc(Cl)cc2)[n+]([O-])c2ccccc2n1O,25µM,?,–,–,11µM
O=C(O)Cc1nnc(-c2cc3ccccc3[nH]2)s1,–,·,·,·,·
CCCc1nc2c(C)ccc(C)c2c(N)c1CC,2.8µM,–,–,?,?
S=c1[nH]nc(-c2ccc(Cl)cc2)n1-c1ccc(Cl)cc1,–,?,–,–,8.9µM
C=CCN1N=C(c2ccc(NC(=O)c3ccccc3)cc2)CSC1=O,–,–,–,–,·
Cc1ccc(-n2c(-c3ccncc3)n[nH]c2=S)c(C)c1,17.8µM,–,–,–,·
SMILES,JMJD2A Tudor,BAZ2B inh,GLS inh,HP1b chromo inh,G9a inh
O=C(Oc1c(CN2CCOCC2)cc(Cl)c2cccnc12)c1cccs1,?,·,–,–,–
Cc1ccccc1-n1c(-c2ccc(=O)[nH]n2)n[nH]c1=S,?,?,–,–,17.8µM
CN(/N=C/c1ccc2c(c1)OCO2)c1ccccc1,?,28.2µM,–,–,10µM
COc1ccc(/C=C/C(=O)Nc2ccc3nc4c(c(Nc5ccc(OC)c(OC)c5)c3c2)CCCC4)cc1,22µM,8.9µM,–,?,8.9µM
Clc1ccccc1-c1nc(Nc2ccccc2)nc2ccc(Br)cc12,–,–,–,–,–
CCCN1CCN(CC2=C(C(=O)OCC)C(c3ccc(OC(C)C)cc3)NC(=O)N2)CC1 (centres undefined),–,·,–,–,–
N#Cc1cc(S(=O)(=O)c2ccc(Cl)cc2)c(N)[nH]c1=O,–,–,–,–,50µM
